Results as given in the supplement of paper PMC8975748.
Structures can show the parent of a compound that is named as a salt.

Tested on: Saccharomyces cerevisiae BY4741 SeMeCo community
Test: z-score of subpopulation abundance vs DMSO median, subpopulation auxotrophic for HL; higher = larger share of this subpopulation than in DMSO controls
Settings: 10 µM; 24 h; SM minimal medium; subpopulation (auxotrophy): HL
Experimental: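 Fluorescent four-plasmid SeMeCo (self-establishing metabolically cooperating S. cerevisiae BY4741 community; plasmids pH-mRuby2, pL-mWasabi, pU-eCFP, pM-TagRFP657) was grown 24 h in minimal SM medium with each Selleck FDA-approved drug at 10 µM in 384-well plates. Cells were fixed and imaged by high-content confocal microscopy. For each auxotrophic subpopulation (and the prototroph), a z-score gives the deviation from the DMSO vehicle-control population median.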

Row | SMILES | z-score of subpopulation abundance
1 | CN1[C@@H]2CC[C@H]1C[C@@H](OC(=O)C(CO)c1ccccc1)C2 (some centres undefined) [Atropine sulfate monohydrate] | -0.69
2 | C=CN1CCCC1=O.II [Povidone iodine] | 2.13
3 | CCOC(=O)Nc1ccc(NCc2ccc(F)cc2)cc1N [Retigabine 2HCl] | 1.24
4 | N#Cc1nn(-c2c(Cl)cc(C(F)(F)F)cc2Cl)c(N)c1[S+]([O-])C(F)(F)F (centres undefined) [Fipronil] | 0.71
5 | NCCc1c[nH]c2ccc(O)cc12 [Serotonin HCl] | -0.74
6 | C[C@@H]1O[C@@H](O[C@H]2C[C@@H](O)[C@]3(CO)[C@H]4[C@H](O)C[C@]5(C)[C@@H](C6=CC(=O)OC6)CC[C@]5(O)[C@@H]4CC[C@]3(O)C2)[C@H](O)[C@H](O)[C@H]1O [Ouabain] | -1.05
7 | CC(=O)OCC1=C(C(=O)O)N2C(=O)C(N)C2SC1 (centres undefined) [7-Aminocephalosporanic acid] | -0.23
8 | CN1[C@@H]2C[C@@H](OC(=O)[C@H](CO)c3ccccc3)C[C@H]1[C@@H]1O[C@@H]12 [Scopolamine HBr] | -0.91
9 | C#C[C@]1(O)C=C[C@H]2[C@@H]3CCC4=CC(=O)CC[C@@H]4[C@H]3CC[C@@]21CC [Gestodene] | 0.13
10 | CC[N+](C)(CC)CCOC(=O)C(O)(c1ccccc1)c1ccccc1 [Methylbenactyzine Bromide] | -0.61
11 | CN1c2ccccc2C(NCCCCCCC(=O)O)c2ccc(Cl)cc2S1(=O)=O (centres undefined) [Tianeptine sodium] | -0.07
12 | CN[C@@H]1[C@@H](O)[C@@H](O[C@@H]2[C@@H](O)[C@H](O[C@H]3O[C@H](CN)CC[C@H]3N)[C@@H](N)C[C@H]2N)OC[C@]1(C)O.CN[C@@H]1[C@@H](O)[C@@H](O[C@@H]2[C@@H](O)[C@H](O[C@H]3O[C@H]([C@@H](C)N)CC[C@H]3N)[C@@H](N)C[C@H]2N)OC[C@]1(C)O.CN[C@@H]1[C@@H](O)[C@@H](O[C@@H]2[C@@H](O)[C@H](O[C@H]3O[C@H]([C@@H](C)NC)CC[C@H]3N)[C@@H](N)C[C@H]2N)OC[C@]1(C)O [Gentamicin Sulfate] | -1.11
13 | CN(C)[C@@H]1C(=O)C(C(N)=O)=C(O)[C@@]2(O)C(=O)C3=C(O)c4c(O)cccc4[C@@](C)(O)[C@H]3C[C@@H]12 [Tetracycline HCl] | 0.29
14 | COc1cc2c(cc1OC)C1CC(=O)C(CC(C)C)CN1CC2 (centres undefined) [Tetrabenazine (Xenazine)] | 0.31
15 | CC(NC(C)(C)C)C(=O)c1cccc(Cl)c1 (centres undefined) [Amfebutamone (Bupropion) HCl] | 0.03
16 | CN1[C@@H]2CC[C@H]1C[C@@H](OC(=O)[C@H](CO)c1ccccc1)C2 [Hyoscyamine] | -0.72
17 | CN1[C@@H]2C[C@@H](OC(=O)[C@H](CO)c3ccccc3)C[C@H]1[C@@H]1O[C@@H]12 [Scopolamine HBr trihydrate] | -0.72

Row | SMILES | z-score of subpopulation abundance
18 | C[CH2][Hg][S]c1ccccc1C(=O)[O-].[Na+] [Thimerosal] | 11.9
19 | Nc1nc(N)nc(NC2CC2)n1 [Cyromazine] | -0.97
20 | C[C@H]1O[C@H](O[C@H]2[C@H](O)[C@@H](O)[C@@H](O)[C@H](O)[C@@H]2O)[C@@H](N)C[C@@H]1NC(=N)C(=O)O [Kasugamycin hydrochloride] | -0.07
21 | C=CCN1C[C@H](C(=O)N(CCCN(C)C)C(=O)NCC)C[C@@H]2c3cccc4[nH]cc(c34)C[C@H]21 [Cabergoline] | -0.49
22 | CC[C@@]1(O)C(=O)OCc2c1cc1n(c2=O)Cc2cc3ccccc3nc2-1 [Camptothecin] | -0.59
23 | CCN(C)C(=O)Oc1cccc([C@H](C)N(C)C)c1 [Rivastigmine Tartrate] | 0.04
24 | CC(C)(O)C(Cl)(Cl)Cl [Chlorobutanol] | -0.54
25 | CCN(CC)CCOC(=O)C(O)(c1ccccc1)c1ccccc1 [Benactyzine hydrochloride] | -0.47
26 | CNC1CC(N)C(O)C(OC2OC(CO)C(O)C3OC4(OC(C(N)CO)C(O)C(O)C4O)OC23)C1O (centres undefined) [Hygromycin B] | -0.22
27 | CN(C)[C@@H]1C(=O)C(C(N)=O)=C(O)[C@@]2(O)C(=O)C3=C(O)c4c(O)cccc4[C@@](C)(O)[C@H]3[C@H](O)[C@@H]12 [Oxytetracycline Dihydrate] | 0.03
28 | CC[C@H]1CN2CC[C@]3(C(=O)Nc4ccccc43)[C@@H]2C[C@@H]1/C(=C\OC)C(=O)OC [Rhynchophylline] | 0.04
29 | COC(=O)C1=CCCN(C)C1 [Arecoline HBr] | 0.21
30 | CC[C@H]1[C@@H]2C[C@H]3[C@@H]4N(C)c5ccccc5[C@]45C[C@@H]([C@@H]2[C@H]5O)N3[C@@H]1O [Ajmaline] | -1.02
31 | O=[N+]([O-])C(Br)(CO)CO [Bronopol] | -1.08
32 | COc1ccc2c3c([nH]c2c1)C(C)=NCC3 [Harmaline] | 1.95
33 | Oc1cccc2cccnc12 [8-Hydroxyquinoline] | 0.63
34 | O=c1cccc2n1C[C@@H]1CNC[C@H]2C1 [Cytisine] | -0.4
